aSyn UTR act: Activators working through SNCA 5'UTR binding (MLPCN); alpha-synuclein 5'UTR reporter, activators screen; activity score, % (tested at 7.5 µM), hits read low; 7.1% of 300,000 active; AID 1814; in the data active = activity score below about -60%
* hit, by the source's call. This is one part of a sample in which hits are shown more often than they occur.

SMILES	aSyn UTR act
Cc1cc(/C=C(\C#N)C(=O)NC2CC2)c(C)[nH]1	-144.8*
COc1ccc(NC(=O)c2cc3ccccc3cc2OC)cc1OC	-70.2*
O=C(NC1CCCCCCC1)c1ccccc1O	-174.8*
O=C(NCc1ccc(F)cc1)Nc1ccccc1	-108.0*
O=C(NCCc1ccccc1)c1ccc(Cl)cc1[N+](=O)[O-]	-166.8*
Cc1ccc(NC(=O)c2ccc(CSc3nnc(-c4ccncc4)n3C)cc2)cc1	-108.2*
COc1cccc2cc(-c3cn4cccc(C)c4n3)c(=O)oc12	-154.4*
COc1ccc(/C=N/Nc2ccccn2)cc1O	-144.9*
COc1cccc(N(C(=O)c2cccs2)c2nc3ccccc3s2)c1	-154.3*
CCN1CCN(c2cc(C)c3cc(NC(=O)c4ccc(C)c(C)c4)ccc3n2)CC1	16.8
COc1ccc(-c2nc(-c3cccs3)no2)cc1	82.6
CCn1cc(NC(=O)CCl)c(C)n1	-103.6*
CN(C)c1ccc(C2Nc3ccccc3C(=O)N2CCCN2CCOCC2)cc1 (configuration not stated)	-119.8*
CN(c1ccccc1)c1ccc(/C=N/N2CCOCC2)cc1	-156.4*
CC(=O)c1c(C)[nH]c(C(=O)CSc2ccc(F)cc2)c1C	-182.0*
O=C(O)c1ccc(/C=C/C(=O)c2ccc3c(c2)OCCCO3)cc1	-134.8*
CSc1ccccc1NC(=O)c1cc(-c2cccs2)on1	-234.9*
O=C(O)CCCc1ccc2c(c1)CCc1ccccc1-2	108.5
Cc1ccc(N=Nc2c(C)[nH]n(C(N)=S)c2=O)cc1C	-258.0*
COc1cccc(Nc2nc(-c3sc(C)nc3C)cs2)c1	-103.2*
COCCn1c(=O)[nH]c2cc(C(=O)Nc3cccc(F)c3)ccc2c1=O	-112.7*
COc1cc(/C(C)=N/Nc2ccc(C(=O)O)cc2)cc(OC)c1OC	-101.3*
Cc1ccnc(NC(=O)CCCNC(=O)c2ccc(Cl)cc2)c1	-181.7*
C/C(=N\Nc1ccc(C(=O)O)cc1)c1ccc2c(c1)Nc1ccccc1S2	-109.5*
O=C(Nc1nnc(-c2ccc(Cl)cc2)o1)C1CCCCC1	-80.1*
SMILES	aSyn UTR act
O=C(Nc1nnc(-c2ccccc2)o1)NC1CCCCC1	-80.2*
C(=N\Nc1ccccc1)/c1ccc(N2CCOCC2)cc1	-153.7*
O=C(CCCc1ccccc1)c1ccccc1	-104.9*
C(#Cc1ccccc1)Cn1nnc2ccccc21	-98.2*
Cc1ccccc1C(=O)Nc1nnc(S(=O)(=O)N(C)Cc2ccco2)s1	-71.5*
O=C(Nc1ccc(F)cc1F)c1noc2c1CCC2	-169.0*
O=C(Nc1cccc(Cl)c1)c1ccc2ncsc2c1	-266.2*
COc1cc2c(O)c3c(c(-c4ccc5c(c4)OCO5)c2cc1OC)C(=O)OC3	107.9
COc1ccc(C2=NOC(CN3C(=O)c4ccccc4S3(=O)=O)C2)cc1 (configuration not stated)	-175.4*
Cc1ccc(NC(=O)c2cnc3ccccc3n2)cc1C	-95.8*
CSc1ccccc1OCc1cc(C(=O)N[C@H]2CCCCNC2=O)no1	-83.1*
Cc1[nH]c2ccccc2c1N=Nc1ccccc1C(=O)O	-70.0*
CCOc1ccc(/C=N/NC(=O)Cc2cccs2)cc1	-84.6*
C/C(=N\Nc1cc(Cl)nc(C)n1)c1ccccc1	-142.0*
COC(=O)c1cccc(C(=O)Nc2ccc(C)cc2Br)n1	-155.2*
Cc1ccc(O)c(-c2cc(-c3cccc(Br)c3)n[nH]2)c1	-97.5*
Cc1ccc(-c2cn(-c3ccccc3)c(=S)[nH]2)cc1C	-93.9*
Clc1ccccc1-c1nnc(-c2ccc3c(c2)OCO3)o1	-82.4*
CC(c1ccccc1)c1nnc(NC(=O)Nc2ccccc2F)s1 (configuration not stated)	-95.2*
S=c1nc(NCCc2ccccc2Cl)c2ccccc2[nH]1	-114.4*
O=C(NNc1nc2ccccc2s1)Nc1ccccc1	-254.7*
Cc1cc(-c2ccccc2)nc(Cl)c1C#N	-79.6*
Cc1cn(CCC(=O)Nc2ccc(N3CCOCC3)cc2)c2ccccc12	-128.4*
c1ccc(Nc2nc3ccccc3o2)cc1	-188.7*
Cc1ccc(-c2cnn(-c3cccc(C(F)(F)F)c3)c2N)cc1	-147.1*
SMILES	aSyn UTR act
Cc1ccc(C(=O)Nc2nccc(-c3cccs3)n2)cc1	-66.1*
CCN(CC)c1ccc(NC(=O)c2ccccc2F)cc1	-410.5*
Cc1ccc2nc3ccc(N4CCCCCCC4)nn3c(=O)c2c1	-150.2*
O=C(NCCc1ccc(Cl)cc1)C1CCC(CNc2nc(=S)[nH]c3ccccc23)CC1 (configuration not stated)	64.5
Oc1oc(-c2ccc(Br)cc2)nc1/C=N/c1ccccn1	-81.4*
COc1ccc(NC(=O)N2CCn3c2nc2ccccc23)cc1	-63.9*
COc1ccccc1C(=O)NC1CCCCCCC1	-70.5*
COc1ccc(NC(=O)CSc2ccccn2)c([N+](=O)[O-])c1	-72.5*
Cc1oc(/N=C/c2ccc3c(c2)OCO3)c(C#N)c1C	-73.8*
Cc1cc(NC(=O)c2ccccc2F)ncc1NC(=O)c1cccs1	-63.0*
CCN(CC)c1ccc(/C=N/NC(=S)NC)c(O)c1	-94.0*
Cc1ccc2[nH]c3c(N4CCOCC4)ncnc3c2c1	-71.6*
CCc1sc(C(=O)Nc2ncccc2C)cc1C	-66.6*
Clc1ccccc1-c1nnc2sc(-c3ccc4c(c3)OCO4)nn12	-90.7*
CC(C)Cc1ccc(/C=C/C(=O)NC2CC2)cc1	-108.4*
COc1ccc(/C=C/C(=O)NC(=S)N2CCSCC2)cc1	-65.2*
CSc1cccc(NC(=O)Nc2ccc(Cl)cc2)c1	-96.5*
CCOC(=O)Cc1csc(NC(=O)c2ccc(Cl)s2)n1	-119.0*
COc1ccccc1/C=C/C=N/NC(=O)c1ccco1	-111.6*
Cc1nc(N/N=C\c2ccc3c(c2)OCO3)sc1C	-128.5*
CCCN1CCC(=O)N([C@H](CSc2ccc(C)cc2)c2ccccc2)CC1	-181.0*
CCN(CC)c1ccc(C=Nc2ccc(N(C)C)cc2)c(O)c1	-83.3*
COc1cc(C)ccc1OCc1cc(C(=O)NC(C)Cn2cncn2)no1 (configuration not stated)	-154.8*
OC1CCCN(C(=S)Nc2ccc(SC(F)F)cc2)C1 (configuration not stated)	-68.3*
COc1ccc(/C=N/NC2=NCCCCC2)cc1	-85.9*
SMILES	aSyn UTR act
Cc1ccc(CNC(=O)Nc2cccc(C)c2)cc1	-117.1*
O=C(Nc1nnc(/C=C/c2ccccc2)s1)c1ccco1	-83.2*
O=C(Nc1cccc(F)c1)Nc1ccc2c(c1)OCO2	-99.0*
NC(=O)c1ccccc1NC(=O)/C=C/c1c(Cl)cccc1Cl	-188.9*
CCC(=O)CCC(=O)c1ccc2ccccc2c1	-92.2*
C/C(=N\NC(=O)COc1ccccc1F)c1cc2ccccc2o1	-132.7*
O=C(CSc1cn(Cc2ccccc2)c2ccccc12)N1CCOCC1	-129.4*
Cc1ccccc1NC(=O)c1ccc2c(c1)OCCO2	-157.0*
CNC(=S)Nc1cccc(C(=O)OC)c1	-90.8*
CC(C)n1cnc2cc(NCc3nc4ccccc4n3C)ccc21	-115.1*
Cc1cc(O)c(C(=O)Cc2csc(C)n2)c(O)c1	-131.7*
Nn1c(SCc2ccccc2)nnc1-c1ccccn1	-70.3*
S=C(NCc1ccccc1)NNc1nc2ccccc2[nH]1	-73.8*
O=c1c(-c2ccc3c(c2)OCCO3)coc2cc(OC3OC(CO)C(O)C(O)C3O)ccc12 (configuration not stated)	-86.3*

Source: PubChem BioAssay (Broad Institute)
